Measured values from PubChem BioAssay (EPA / NIEHS).
Several values for one entry are separate records, joined by “and”; a condition that tells them apart may be missing. Equal entries are not always repeated. Inconclusive results are not listed. Some compounds were tested as several samples or in several runs, with calls that do not always agree. Activity calls are given as the source filed them. The calls were made as follows, unless noted: active = hit-call score of the fitted dose curve at least 0.9, where 1 is the maximum; inactive = score below 0.9.

Key:
[1] = biological target: human RAR-related Orphan Receptor gamma (RORg), RORC (gene 6097) (UniProt P51449); test: ATG_RORg_TRANS: Attagene TRANS-FACTORIAL HepG2 Assay for human RAR-related Orphan Receptor gamma (RORg) (AID 2283011; active = hit-call score of the fitted dose curve at least 0.9, where 1 is the maximum;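 as to AC50: potency for induction of reporter transcripts above DMSO so activators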)
Sequence of human RAR-related Orphan Receptor gamma (RORg), RORC (gene 6097) (P51449 whole entry, looked up, the tested form may be a part): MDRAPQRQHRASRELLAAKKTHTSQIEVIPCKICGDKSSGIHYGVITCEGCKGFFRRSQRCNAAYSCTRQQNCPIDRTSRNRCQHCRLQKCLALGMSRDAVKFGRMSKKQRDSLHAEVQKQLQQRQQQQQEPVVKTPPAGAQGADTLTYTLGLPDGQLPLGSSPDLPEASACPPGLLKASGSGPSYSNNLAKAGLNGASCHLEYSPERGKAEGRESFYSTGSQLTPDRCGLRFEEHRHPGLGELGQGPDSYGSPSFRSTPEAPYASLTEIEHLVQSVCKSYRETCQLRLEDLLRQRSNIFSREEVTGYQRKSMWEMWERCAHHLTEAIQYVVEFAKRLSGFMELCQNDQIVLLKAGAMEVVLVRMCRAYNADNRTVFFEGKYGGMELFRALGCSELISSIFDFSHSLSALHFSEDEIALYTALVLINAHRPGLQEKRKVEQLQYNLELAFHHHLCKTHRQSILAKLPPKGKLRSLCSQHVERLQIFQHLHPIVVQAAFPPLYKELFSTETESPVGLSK
Method in brief: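 Reporter transcripts from a transfected RORg-GAL4 chimera in HepG2 cells were quantified 24 h after dosing by RT-PCR, 6-FAM labelling, HpaI digestion and capillary electrophoresis; increases over DMSO baseline were fitted.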

[2] = biological target: human Retinoid X Receptor beta (RXRb), RXRB (gene 6257) (UniProt P28702); test: ATG_RXRb_TRANS: Attagene TRANS-FACTORIAL HepG2 Assay for human Retinoid X Receptor beta (RXRb) (AID 2283013; active = hit-call score of the fitted dose curve at least 0.9, where 1 is the maximum)
Sequence of human Retinoid X Receptor beta (RXRb), RXRB (gene 6257) (P28702 whole entry, looked up, the tested form may be a part): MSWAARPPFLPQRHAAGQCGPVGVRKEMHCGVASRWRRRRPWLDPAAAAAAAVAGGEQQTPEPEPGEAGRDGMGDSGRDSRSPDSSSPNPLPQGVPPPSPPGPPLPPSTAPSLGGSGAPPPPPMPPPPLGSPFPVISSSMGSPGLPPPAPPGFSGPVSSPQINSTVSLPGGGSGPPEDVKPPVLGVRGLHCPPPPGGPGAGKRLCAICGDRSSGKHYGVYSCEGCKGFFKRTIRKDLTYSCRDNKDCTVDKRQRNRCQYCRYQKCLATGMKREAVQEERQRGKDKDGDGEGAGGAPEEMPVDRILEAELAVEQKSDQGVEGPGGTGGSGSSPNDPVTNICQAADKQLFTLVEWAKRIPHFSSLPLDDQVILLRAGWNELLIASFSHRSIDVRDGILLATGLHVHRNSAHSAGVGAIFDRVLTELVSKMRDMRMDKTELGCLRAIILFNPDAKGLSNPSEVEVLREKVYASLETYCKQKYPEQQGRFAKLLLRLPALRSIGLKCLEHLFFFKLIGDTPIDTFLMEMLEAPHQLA
Method in brief: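 Transfect HepG2 with GAL4-UAS multi-reporter constructs (chimeric NR-Gal4, TRANS format); dose compound 24 h; isolate RNA, RT-PCR, FAM primer extension, HpaI digest; quantify by capillary electrophoresis; positive direction vs DMSO.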

[3] = read-out: E-selectin (Homo sapiens) (UniProt P16581); test: BSK_3C_Eselectin: BioMAP Diversity Plus: 3C Assay for Eselectin Biomarker Activity (AID 2283015); conditions: primary human endothelial cells (HUVEC); actives raise or lower the signal
Method in brief: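 E-selectin ELISA readout, fitted bidirectionally relative to DMSO, taken 24 h post-dosing in HUVEC cultures of the 3C system. Overt cytotoxicity tracked with sulforhodamine B staining of parallel wells.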

[4] = read-out: Interleukin-1 alpha (IL1a), IL1A (gene 3552); test: BSK_BE3C_IL1a: BioMAP Diversity Plus: BE3C Assay for Interleukin-1 alpha (IL1a) Biomarker Activity (AID 2283016); conditions: primary human bronchial epithelial cells; actives raise or lower the signal
Method in brief: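 BE3C primary human bronchial epithelium; cpd 24 h; IL-1a by ELISA; bidirectional fit vs DMSO; parallel SRB (0.1% SRB, 10% TCA fix, 560 nm) for cytotoxicity.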

[5] = read-out: Monocyte Chemoattractant Protein-1 (MCP1), CCL2 (gene 6347); test: BSK_3C_MCP1: BioMAP Diversity Plus: 3C Assay for Monocyte Chemoattractant Protein-1 (MCP1) Biomarker Activity (AID 2283017); conditions: primary human endothelial cells (HUVEC); actives raise or lower the signal
Method in brief: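 MCP-1 was measured by ELISA 24 h after dosing in primary HUVEC 3C cultures and fitted in both directions relative to DMSO; cytotoxicity was checked by SRB total-protein staining in parallel wells.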

[6] = read-out: Monocyte Chemoattractant Protein-1 (MCP1), CCL2 (gene 6347); test: BSK_4H_MCP1: BioMAP Diversity Plus: 4H Assay for Monocyte Chemoattractant Protein-1 (MCP1) Biomarker Activity (AID 2283018); conditions: primary human endothelial cells (HUVEC); actives raise or lower the signal
Method in brief: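 ELISA read-out of MCP-1 from human vascular endothelial primary cells taken at 24 hours after compound exposure. Activity was fitted in both directions relative to DMSO, which served as negative control.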

[7] = read-out: Human Leukocyte Antigen - DR isotype (HLADR), HLA-DRA (gene 3122); test: BSK_3C_HLADR: BioMAP Diversity Plus: 3C Assay for Human Leukocyte Antigen - DR isotype (HLADR) Biomarker Activity (AID 2283019); conditions: primary human endothelial cells (HUVEC); actives raise or lower the signal
Method in brief: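 Bidirectional fitting against DMSO was applied to the HLA-DR ELISA signal from human umbilical vein endothelial cells, 24 h post-dose. Cytotoxicity came from parallel SRB total-protein staining; 3C proliferation was counted by SRB at 48 h.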

[8] = read-out: Interleukin-8 (IL8), CXCL8 (gene 3576); test: BSK_3C_IL8: BioMAP Diversity Plus: 3C Assay for Interleukin-8 (IL8) Biomarker Activity (AID 2283020); conditions: primary human endothelial cells (HUVEC); actives raise or lower the signal
Method in brief: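 ELISA read-out of IL-8 from human umbilical vein endothelium, measured 24 h after chemical dosing. Activity is expressed relative to DMSO negative control, with both increases and decreases fitted.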

[9] = read-out: Monokine induced gamma interferon (MIG), CXCL9 (gene 4283); test: BSK_3C_MIG: BioMAP Diversity Plus: 3C Assay for Monokine induced gamma interferon (MIG) Biomarker Activity (AID 2283021); conditions: primary human endothelial cells (HUVEC); actives raise or lower the signal;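 as to AC50: MIG protein level measured by immunoassay in the treated endothelial cultures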
Method in brief: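 Read-out is ELISA detection of MIG on human umbilical vein endothelial cells, taken 24 h after dosing. Gain or loss of signal was scored relative to DMSO controls using bidirectional curve fitting.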

[10] = biological target: human Vitamin D Receptor (VDR), VDR (gene 7421) (UniProt P11473); test: ATG_VDR_TRANS: Attagene TRANS-FACTORIAL HepG2 Assay for human Vitamin D Receptor (VDR) (AID 2283022; active = hit-call score of the fitted dose curve at least 0.9, where 1 is the maximum)
Sequence of human Vitamin D Receptor (VDR), VDR (gene 7421) (P11473 whole entry, looked up, the tested form may be a part): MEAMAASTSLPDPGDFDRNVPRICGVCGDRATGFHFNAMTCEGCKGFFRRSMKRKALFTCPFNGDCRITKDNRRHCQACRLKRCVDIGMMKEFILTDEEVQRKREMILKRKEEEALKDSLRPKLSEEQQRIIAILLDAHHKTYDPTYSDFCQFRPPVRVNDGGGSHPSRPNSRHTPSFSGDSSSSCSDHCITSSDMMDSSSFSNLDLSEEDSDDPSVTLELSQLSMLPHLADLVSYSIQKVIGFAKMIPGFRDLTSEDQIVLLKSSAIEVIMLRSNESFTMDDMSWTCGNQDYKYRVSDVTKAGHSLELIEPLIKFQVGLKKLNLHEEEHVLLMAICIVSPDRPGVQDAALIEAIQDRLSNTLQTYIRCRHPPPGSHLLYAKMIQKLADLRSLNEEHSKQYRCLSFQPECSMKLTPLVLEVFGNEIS
Method in brief: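 Transactivation by an exogenous VDR-Gal4 chimera in transiently transfected HepG2 cells was measured as reporter transcript level 24 hours after chemical treatment. RT-PCR products were analysed by capillary electrophoresis and fitted in the positive direction relative to DMSO.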

[11] = BSK_3C_SRB: Viability Assessment in the BioMAP Diversity Plus: 3C Assay (AID 2283023); conditions: primary human endothelial cells (HUVEC);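 also: fitted both ways against DMSO so a hit may be signal rise or drop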
Method in brief: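 Cytotoxicity readout in parallel HUVEC 3C cultures: after 24 h compound exposure, cells fixed with 10% TCA, stained with 0.1% SRB and read at 560 nm. Gain or loss relative to DMSO fitted.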

[12] = read-out: Matrix Metallopeptidase 1 (MMP1), MMP1 (gene 4312); test: BSK_BE3C_MMP1: BioMAP Diversity Plus: BE3C Assay for Matrix Metallopeptidase 1 (MMP1) Biomarker Activity (AID 2283024); conditions: primary human bronchial epithelial cells; actives raise or lower the signal
Method in brief: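 Human bronchial epithelial cells (BE3C system) exposed to compound for 24 h; MMP1 then quantified by ELISA. Activity was fitted in both directions relative to DMSO.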

[13] = BSK_3C_Vis: BioMAP Diversity Plus: 3C Assay for Morphology Visualization (AID 2283025); conditions: primary human endothelial cells (HUVEC);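 also: fitted both ways so gain or loss versus DMSO counts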;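 as to AC50: light microscopy image of cell morphology used as background control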
Method in brief: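 Chemicals were added to primary human umbilical vein endothelium, cells were incubated 24 h, and morphology was then visualized by light microscopy. Gain or loss of signal was fitted bidirectionally relative to DMSO.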

[14] = read-out: Pselectin, SELP (gene 6403); test: BSK_4H_Pselectin: BioMAP Diversity Plus: 4H Assay for Pselectin Biomarker Activity (AID 2283026); conditions: primary human endothelial cells (HUVEC); actives raise or lower the signal
Method in brief: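 ELISA read-out of P-selectin on human umbilical vein endothelium after 24 h of dosing. Values derive from bidirectional fitting relative to DMSO. Parallel SRB protein staining flagged overt cytotoxicity.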

[15] = BSK_4H_SRB: Viability Assessment in the BioMAP Diversity Plus: 4H Assay (AID 2283027); conditions: primary human endothelial cells (HUVEC);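 also: cells exposed to compound for 24 h before staining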;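 as to AC50: curves fitted both ways versus DMSO so AC50 may be loss or gain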
Method in brief: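 Human umbilical vein endothelial cells were dosed with chemical and, after 24 h, fixed with 10% TCA, stained with 0.1% sulforhodamine B, and read at 560 nm to give total protein as a cytotoxicity measure. Bidirectional fitting relative to DMSO control.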

[16] = BSK_BE3C_SRB: Viability Assessment in the BioMAP Diversity Plus: BE3C Assay (AID 2283028); conditions: primary human bronchial epithelial cells;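 as to AC50: fitted both ways so AC50 may mark signal gain or loss versus DMSO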
Method in brief: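 Cytotoxicity read-out: SRB (0.1%) staining of TCA-fixed (10%) human lung bronchial epithelial cells, absorbance 560 nm, 24 h post-dosing. Curves fitted both directions relative to DMSO.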

[17] = read-out: Thrombomodulin, THBD (gene 7056); test: BSK_3C_Thrombomodulin: BioMAP Diversity Plus: 3C Assay for Thrombomodulin Biomarker Activity (AID 2283029); conditions: primary human endothelial cells (HUVEC); actives raise or lower the signal
Method in brief: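 Read-out is ELISA of thrombomodulin on human umbilical vein endothelium 24 h after chemical dosing. Gain or loss of signal is scored relative to DMSO. Overt cytotoxicity is checked in parallel cultures by sulforhodamine B staining.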

[18] = read-out: Urokinase-type plasminogen activator receptor (uPAR), PLAUR (gene 5329); test: BSK_4H_uPAR: BioMAP Diversity Plus: 4H Assay for Urokinase-type plasminogen activator receptor (uPAR) Biomarker Activity (AID 2283030); conditions: primary human endothelial cells (HUVEC); actives raise or lower the signal
Method in brief: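 uPAR level read by ELISA on HUVEC cultures (BioMAP 4H) 24 h post-dosing, analyzed for gain or loss relative to DMSO. Parallel SRB staining assessed overt cytotoxicity.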

[19] = read-out: Vascular endothelial growth factor receptor 2 (Homo sapiens) (UniProt P35968); test: BSK_4H_VEGFRII: BioMAP Diversity Plus: 4H Assay for Vascular endothelial growth factor receptor 2 (VEGFR2) Biomarker Activity (AID 2283031); conditions: primary human endothelial cells (HUVEC); actives raise or lower the signal;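 as to AC50: cell-surface VEGFR2 protein level quantified by ELISA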
Method in brief: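 Measured by ELISA after 24 h of compound treatment: VEGFR2 on primary human umbilical vein endothelial cells, fitted in both directions relative to DMSO. Parallel cultures received SRB staining (560 nm) for overt cytotoxicity.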

[20] = biological target: Retinoic acid receptor RXR-alpha (Homo sapiens) (UniProt P19793); test: ATG_RXRa_TRANS: Attagene TRANS-FACTORIAL HepG2 Assay for human Retinoid X Receptor alpha (RXRa) (AID 2283012; active = hit-call score of the fitted dose curve at least 0.9, where 1 is the maximum)
Sequence of Retinoic acid receptor RXR-alpha (Homo sapiens) (P19793 whole entry, looked up, the tested form may be a part): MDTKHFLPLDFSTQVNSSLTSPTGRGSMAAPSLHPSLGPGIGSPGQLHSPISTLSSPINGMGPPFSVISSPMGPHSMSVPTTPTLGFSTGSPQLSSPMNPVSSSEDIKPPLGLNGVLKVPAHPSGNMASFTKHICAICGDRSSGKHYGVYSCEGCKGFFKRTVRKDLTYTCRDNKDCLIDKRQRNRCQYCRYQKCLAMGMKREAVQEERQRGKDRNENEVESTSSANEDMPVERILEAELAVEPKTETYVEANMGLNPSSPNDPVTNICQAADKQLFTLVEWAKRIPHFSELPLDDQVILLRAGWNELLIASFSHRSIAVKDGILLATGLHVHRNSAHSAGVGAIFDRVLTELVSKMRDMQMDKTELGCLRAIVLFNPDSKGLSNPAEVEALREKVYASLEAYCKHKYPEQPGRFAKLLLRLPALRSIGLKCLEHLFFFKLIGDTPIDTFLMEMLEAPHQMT
Method in brief: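 Transient transfection of human HepG2 with multiple GAL4-UAS reporter constructs; 24 h compound exposure; total RNA isolated, reverse-transcribed, PCR-amplified, 6-FAM labelled, HpaI-cut, resolved by capillary electrophoresis. Positive-direction fit versus DMSO.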

Measured: AC50

Sequence of E-selectin (Homo sapiens) (P16581 whole entry, looked up): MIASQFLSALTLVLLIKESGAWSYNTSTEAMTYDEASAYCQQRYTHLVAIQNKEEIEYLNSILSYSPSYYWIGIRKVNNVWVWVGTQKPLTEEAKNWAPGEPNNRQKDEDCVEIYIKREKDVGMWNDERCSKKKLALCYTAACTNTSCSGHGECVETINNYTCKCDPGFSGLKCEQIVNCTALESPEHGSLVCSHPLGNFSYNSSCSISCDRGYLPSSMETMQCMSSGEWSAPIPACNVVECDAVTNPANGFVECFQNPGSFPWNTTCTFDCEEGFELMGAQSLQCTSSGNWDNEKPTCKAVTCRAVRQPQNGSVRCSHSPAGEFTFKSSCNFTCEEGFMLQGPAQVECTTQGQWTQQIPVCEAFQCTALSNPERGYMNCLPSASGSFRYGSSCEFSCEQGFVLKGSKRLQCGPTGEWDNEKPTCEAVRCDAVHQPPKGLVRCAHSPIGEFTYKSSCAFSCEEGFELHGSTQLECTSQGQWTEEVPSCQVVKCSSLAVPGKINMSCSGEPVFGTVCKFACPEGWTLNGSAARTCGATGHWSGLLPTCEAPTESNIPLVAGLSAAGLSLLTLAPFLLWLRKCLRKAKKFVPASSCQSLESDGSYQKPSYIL

COC(=O)c1ccc(CNS(C)(=O)=O)cc1S(=O)(=O)NC(=O)Nc1nc(OC)cc(OC)n1
not listed: [20]
inactive: all other assays above

COCCO
not listed: [19]
inactive: all other assays above

Oc1ccc(C(c2ccc(O)cc2)C(Cl)(Cl)Cl)cc1
active: [3] 27.3 µM | [4] 31.5 µM | [5] 29.1 µM | [6] 14.6 µM | [7] 33.5 µM | [8] 15.5 µM | [9] 30.7 µM | [11] 16.4 µM | [12] 33.1 µM | [13] 29.4 µM | [14] 20 µM | [15] 19.3 µM | [16] 30.2 µM | [17] 6.1 µM | [18] 31.4 µM
inactive: [1] | [2] | [10]

CC1(C)C(C=C(Cl)Cl)C1C(=O)OCc1cccc(Oc2ccccc2)c1 (configuration not stated)
active: [7] 5.44 µM | [11] 6.15 µM | [13] 20 µM
inactive: all other assays above

N#CSCSc1nc2ccccc2s1
inactive: [1] | [20] | [2] | [10] | [16] | [17]
active: [1] 11.9 µM | [2] 13.3 µM | [3] 7.25 µM and 9.01 µM | [4] 6.07 µM and 10.3 µM | [5] 5.23 µM and 12.1 µM | [6] 4.06 µM and 12.2 µM | [7] 2.3 µM and 5.63 µM | [8] 8.35 µM and 14.4 µM | [9] 11 µM and 11.9 µM | [11] 5.31 µM and 5.24 µM | [12] 7.12 µM and 11.3 µM | [13] 4.4 µM and 4.82 µM | [14] 1.24 µM and 5.49 µM | [15] 3.51 µM and 10.6 µM | [16] 5.15 µM | [17] 35.8 µM | [18] 5.3 µM and 6.65 µM | [19] 5.06 µM and 5.42 µM

C[C@]12C[C@H](O)[C@H]3[C@@H](CCC4=CC(=O)CC[C@@]43C)[C@@H]1CC[C@@H]2C(=O)CO
not listed: [10]
inactive: all other assays above

CCC(C)OC(=O)N1CCCCC1CCO (configuration not stated)
inactive: [1] | [20] | [2] | [3] | [4] | [5] | [6] | [7] | [8] | [9] | [11] | [12] | [13] | [14] | [15] | [16] | [17] | [18] | [19]
active: [4] 0.981 µM

CCN(Cc1c(F)cccc1Cl)c1c([N+](=O)[O-])cc(C(F)(F)F)cc1[N+](=O)[O-]
active: [6] 11.3 µM | [7] 5.69 µM | [11] 11.8 µM | [13] 13.7 µM | [15] 12.6 µM | [16] 8.78 µM
not listed: [10]
inactive: all other assays above

CCN(CC)C(=O)c1cccc(C)c1
inactive: all assays above

CCCCCOC(=O)COc1cc(N2C(=O)C3=C(CCCC3)C2=O)c(F)cc1Cl
active: [7] 19.2 µM
inactive: all other assays above

CCOC(=O)C(C)Oc1ccc(Oc2cnc3cc(Cl)ccc3n2)cc1 (configuration not stated)
not listed: [10]
inactive: all other assays above

CCCCOC(=O)C(C)Oc1ccc(Oc2ccc(C(F)(F)F)cn2)cc1 (configuration not stated)
inactive: all assays above
